In all, about 360,000 compounds went through this assay and about 17,000 (4.7%) were called active. Inconclusive results (about 5%) are left out. Cut-off read from the data, not from the text of the source: active = activity change below about -50%; inconclusive = mostly about -30% to -49%; inactive = weaker than that. What follows is part of a selection rich in actives, with near analogues and random picks from the rest.
% is set by controls: 0 for no effect and ±100 for the full control effect.

The nature of this experiment: qHTS for Inhibitors of Inflammasome Signaling: IL-1-beta AlphaLISA Primary Screen. The conditions noted are these: THP-1 LPS/ATP IL-1B secretion, 16 h; at 57.5 µM, hits give low values. The essentials: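 Secreted IL-1B measured by AlphaLISA bead assay after 16 h compound exposure of THP-1 cells; compounds (final up to 57.5 uM) added 1 h before LPS (250 ng/mL) and ATP (1.25 mM) stimulation; lower signal means less secretion.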
Take `Cc1ccc(C(=O)OCC(=O)NC2CCCCCCC2)cc1C`: the activity change was 8.07% (inactive).

With `Cc1cc(Cl)ccc1OCc1nc(-c2ccncc2)no1`, the activity change was -55.8% (active). With `Nc1nnnn1/N=C/c1cc([N+](=O)[O-])ccc1O`, the activity change was 0% (inactive).

Consider `O=C(Nc1ccccc1-c1nc2ccccc2[nH]c1=O)c1cccs1`, for which the activity change was 7.39% (inactive). With `CCn1nc(C)c(NC(=O)/C=C/c2ccc(OC)c(COc3ccc(Br)cc3)c2)c1C`, the activity change was -50.3% (active). With `COc1cc2ccc(C(C)=O)c(O)c2cc1OC`, the activity change was -10.2% (inactive). The value for `Cc1cccc(N(C(=O)Cc2cccs2)C(C(=O)NC2CCCC2)c2ccsc2)c1` (configuration not stated) was 0% (inactive); that for `CC(=O)Nc1cccc(OCC(=O)/C=C2\N(C)c3ccccc3C2(C)C)c1` was -82% (active); that for `COC(=O)c1ccc(NC(=O)C23CC4CC(C2)CC(n2cnc(Cl)n2)(C4)C3)cc1` was 54.6% (inactive). The value for `CC1CCN(c2ccc3c(c2)S(=O)(=O)c2cc(C(=O)O)ccc2C3=O)CC1` was 22% (inactive); that for `CC(=O)Nc1cccc(NC(=O)c2ccc3c(c2)CCN3S(C)(=O)=O)c1` was -15.8% (inactive). As for `COc1ccc(-c2csc(Nc3ccccn3)n2)cc1`, the activity change was -86.3% (active). The value for `O=C(COc1ccc(Br)cc1)OCC(=O)c1ccc[nH]1` was -7.68% (inactive); that for `CC(=O)c1cccc(-c2cnc3c(NC=O)cc(-c4ccc(N(C)C)cc4)cn23)c1` was 51.7% (inactive).

Consider `COC(=O)CCCCCN1C(=O)NC(c2ccc(-c3ccccc3)cc2)C(C(=O)OCc2ccccc2)=C1C` (configuration not stated), for which the activity change was -1.28% (inactive). As for `O=C(OC(C(=O)NC1CCCC1)c1ccc(F)cc1)c1ccno1` (configuration not stated), the figure is -4.45% (inactive). As for `O=C(Nc1ccc2c(c1)OCCO2)C(C1CC1)N1CCC(Cc2ccccc2)CC1` (configuration not stated), the figure is 11.6% (inactive). As for `CC(C)c1cc(Cn2c3ccccc3c(=O)n2C(C)Cn2cc(C3CC3)nn2)on1` (configuration not stated), the figure is -6.05% (inactive); as for `CN(C)CCCn1c(N)c(C#N)c2nc(C#N)c(C#N)nc21`, -105% (active).

As for `COC(=O)[C@H]1C[C@H](OC(=O)NCc2ccccc2)[C@@]2(O)CN(S(=O)(=O)c3ccc(C)cc3)CC2[C@H]1C(=O)OC` (some centres not stated), the activity change is -4.9% (inactive).

Consider `CN(Cc1ccccc1F)c1cc2c(c3c1ccn3C)C1CCC2O1` (configuration not stated), for which the activity change was 38.3% (inactive).

Consider `c1ccc(C(c2ccccc2)N2CCN(Cc3nnnn3C3CCCCC3)CC2)cc1`, for which the activity change is 20.1% (inactive). As for `Cc1ccc(S(=O)(=O)N(C)C)cc1NC(=O)CN1c2cccc3cccc(c23)S1(=O)=O`, the figure is 12.6% (inactive); as for `Cc1ccc(C(=O)N[C@H](C(=O)N2CCN(c3ncccn3)CC2)C(C)C)cc1`, -11.5% (inactive). As for `COc1ccc(C(=O)C2CCCN(Cc3cccn3-c3ccccn3)C2)c(C)c1` (configuration not stated), the figure is -99.7% (active); as for `Cc1cc(Nc2ccc(C(=O)N3CCCCC3)cc2)c2cccc(C)c2n1`, -2.62% (inactive). In the case of `CCn1c2ccccc2c2cc(NC(=O)CNC)ccc21`, the activity change is -85.6% (active).

Regarding `CN(C)c1ccc(Nc2c3c4c(cccc4n(C)c2=O)C(=O)c2ccccc2-3)cc1`, the activity change was -11.1% (inactive). As for `Cn1c(NN)nc2sc3c(c2c1=O)CCC3`, the figure is 26.1% (inactive); as for `CSc1ccccc1-c1nnc(-c2ccc(Cl)cc2)o1`, -6.95% (inactive). The value for `COc1cc(CC(=O)Nc2nc(-c3ccc(F)c(F)c3)cs2)cc(OC)c1OC` was -57% (active); that for `O=C(CN1CCN(Cc2ccccc2)CC1)Nc1ccc(F)c(F)c1` was -7.81% (inactive).

For the compound `CC(C(=O)NC1CCCC1)N1CCN(S(=O)(=O)c2ccccc2Cl)CC1` (configuration not stated), the activity change was -3.55% (inactive). As for `CCOc1ccc2[nH]c(=O)c(CN(Cc3nnnn3Cc3ccccc3)CC3CCCO3)cc2c1` (configuration not stated), the figure is -63.9% (active). As for `COc1ccccc1-c1n[nH]nc1C1=CC(=O)CC(C)(C)C1`, the figure is -12.1% (inactive). Consider `CCc1nc(C)cn1S(=O)(=O)c1cc(OC)c(C)cc1C`, for which the activity change was 30.3% (inactive). As for `O=C(c1ccc(N2CCCC2=O)cc1)N1CCN(c2ccc(C(F)(F)F)cc2[N+](=O)[O-])CC1`, the figure is -8.61% (inactive); as for `COC(=O)[C@@]12C[C@@H](CC(=O)N3CCCCC3)C(=O)N(Cc3ccc4c(c3)OCO4)C1=CCC(C)(C)C2`, -13.6% (inactive); as for `CC(C)C[C@H](NC(=O)N1CC(=O)Nc2ccccc21)C(=O)N[C@H](Cc1ccccc1)C(=O)O`, 4.57% (inactive).

For `CC(C)n1c(-c2cccs2)nc2ccccc21`, the activity change was -1.34% (inactive). In the case of `COc1ccccc1-c1nn(Cc2ccccc2)cc1C(=O)N1CCN(c2ncccn2)CC1`, the activity change is 1.02% (inactive). As for `O=C(CSc1nnnn1-c1ccccc1)NCc1ccco1`, the figure is 2.34% (inactive); as for `C=CCn1c(CCNC(=O)c2ccccc2F)nnc1SCC(=O)Nc1ccc(OC)cc1`, 0.328% (inactive). As for `CCOC(=O)CNc1nc(Cl)nc(Nc2ccc(OC)cc2OC)n1`, the figure is -6.02% (inactive); as for `COc1cc(C=C(OC(C)=O)c2ccc3c(c2)OCO3)cc(OC)c1OC`, 24.5% (inactive). The value for `Clc1ccc(-c2cc(C3CCNCC3)[nH]n2)c(Cl)c1` was -79.9% (active); that for `COc1ccc(C)cc1S(=O)(=O)N1CCN(S(=O)(=O)c2cc(C(=O)O)ccc2C)CC1` was 34.7% (inactive). In the case of `CC(=O)Oc1ccc(OC(C)=O)c2c1C1C=CC2CC1`, the activity change is -13.5% (inactive). Consider `CC1Cc2[nH][nH]c(=O)c2C(C2CC2)O1` (configuration not stated), for which the activity change is -5% (inactive). As for `O=C(Nc1ccc(F)cc1)C(CCc1ccccc1)N1CCN(CC(=O)N2CCCC2)CC1` (configuration not stated), the figure is -1.84% (inactive). The value for `CC1(C(=O)NS(=O)(=O)Cc2cccc(Cl)c2)CCN1C(=O)Cc1ccc(Cl)cc1Cl` (configuration not stated) was -21.1% (inactive); that for `CC(=O)c1cc(CN2CCC(n3nccc3NC(=O)c3ccccc3Cl)CC2)cs1` was -15.4% (inactive); that for `CCOC(=O)CNc1nc(Cl)nc(Nc2ccccc2)n1` was -67.7% (active). Regarding `CC(=O)N1CCc2c(sc(NC(=O)CCS(=O)(=O)c3ccccc3)c2C#N)C1`, the activity change entry was “inactive”.

Take `Cc1oc2cc3oc(=O)ccc3cc2c1C`: the activity change is -4.45% (inactive). The value for `COc1ccc(NC(=O)CSc2nnnn2-c2cccc(OC)c2)cc1` was -9.12% (inactive); that for `CO[C@@H]1CN(C)C(=O)c2cc(NC(=O)C3CC3)ccc2OC[C@H](C)N(C(=O)CN2CCOCC2)C[C@@H]1C` was 11% (inactive).

The values above are taken from PubChem BioAssay AID743279 (National Center for Advancing Translational Sciences (NCATS), 2014).
